In PubChem BioAssay AID1347414 (National Center for Advancing Translational Sciences (NCATS), 2020):
Inconclusive results are not listed. Activity calls are given as the source filed them. The call rests on the fitted dose curve; in most records, active means well fitted inhibition curve with a large enough effect; inconclusive means small, poorly fitted or top-dose-only effect; inactive means no such curve, though single readings can be large or run the other way. Numbered stars: 1 amine (or outer) side, 2 acyl side, 3 side chain; on linkers, the order of the positions; unused ones are H or OH. Bridge positions count the residues as written; N and C are the ends. Square brackets hold non-standard residues; d marks the D form. Peptide text beside a SMILES is read from it. I, II: the chains in the order shown. Actinocin(9to1) = Cc1c2oc3c(C)ccc(C(=O)[*:1])c3nc-2c(C(=O)[*:2])c(N)c1=O; NMeV = CN[C@H](C(=O)O)C(C)C; Sar = CNCC(=O)O

assay: qHTS to identify inhibitors of the type 1 interferon - major histocompatibility complex class I in skeletal muscle: Secondary screen by immunofluorescence; settings: C25cl48 myoblasts, IFN-b induced HLA-ABC immunofluorescence, 24 h, Viability; series mostly up to 49.8 µM; activity change, negative = inhibition: at the top concentration; further: nearly all actives have a fitted effect of over 70% in size;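 on activity change, negative = inhibition: digitonin at 100 µM served as the cytotoxic control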
How it was run: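 HLA-ABC immunofluorescence, with nuclear and cell-body stains, was quantified by laser scanning cytometry. Read-out followed 24 h of IFN-beta (4.0 ng/ml) stimulation of C25cl48 human myoblasts with compounds titrated 1:3 over 11 points from 50 uM, with ruxolitinib as inhibitor control.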
On the % scale 0 is the no-effect control and ±100 the full control effect; potency means the concentration at half of the fitted maximal effect.

Row | Structure (SMILES) | activity change, negative = inhibition | Potency
1 | Cc1cc(-n2c(=O)ccc3cnc4[nH]ccc4c32)ccc1F | -7.36% (inactive) | –
2 | C[C@@]12O[C@@H](C[C@]1(O)CO)n1c3ccccc3c3c4c(c5c6ccccc6n2c5c31)CNC4=O | -15.3% (inactive) | –
3 | COc1c(C)cnc(Cn2cnc3c(Cl)nc(N)nc32)c1C | -3.79% (inactive) | –
4 | CC1=C(CO)C(=O)O[C@@H]([C@@H](C)[C@H]2CC[C@H]3[C@@H]4C[C@H]5O[C@]56[C@@H](O)C=CC(=O)[C@]6(C)[C@H]4CC[C@]23C)C1 | – | 2.05 µM (active)
5 | CC(C)(C)c1nc2c3cc[nH]c(=O)c3c3cc(F)ccc3c2[nH]1 | -15.7% (inactive) | –
6 | NC(=O)c1cnc2[nH]ccc2c1NC1C2CC3C[C@H]1CC(O)(C3)C2 (some centres not stated) | -0.722% (inactive) | –
7 | CC(=O)Nc1ccc([C@H](C)C(=O)Nc2ncc(C(C)C)s2)cc1 | 7.22% (inactive) | –
8 | Cc1ccc2nc(NCCN)c3ncc(C)n3c2c1 | 9.24% (inactive) | –
9 | CCc1cnn2c(NCc3ccc[n+]([O-])c3)cc(N3CCCC[C@H]3CCO)nc12 | 1.64% (inactive) | –
10 | CN(c1ncccc1CNc1nc(Nc2ccc3c(c2)CC(=O)N3)ncc1C(F)(F)F)S(C)(=O)=O | -17.6% (inactive) | –
11 | CN1CC[C@H](c2c(O)cc(O)c3c(=O)cc(-c4ccccc4Cl)oc23)[C@H](O)C1 | -1.82% (inactive) | –
12 | Cc1cc(Nc2cc(CN3CCOCC3)c3nc(C)c(Cc4ccc(Cl)cc4F)n3n2)n[nH]1 | – | 20.5 µM (active)
13 | C[C@@H]1CCN(C(=O)CC#N)C[C@@H]1N(C)c1ncnc2[nH]ccc12 | 0.722% (inactive) | –
14 | CN1CCN(c2cccc(Nc3nc4c(-c5ccc(S(C)(=O)=O)cc5)cccn4n3)c2)CC1 | -24.5% (inactive) | –
15 | NC(=O)Nc1sc(-c2ccc(F)cc2)cc1C(N)=O | -1.64% (inactive) | –
16 | CCc1c2c(nc3ccc(O)cc13)-c1cc3c(c(=O)n1C2)COC(=O)[C@]3(O)CC | 14.7% (inactive) | –
17 | CC[C@]1(O)C[C@H]2CN(CCc3c([nH]c4ccccc34)[C@@](C(=O)OC)(c3cc4c(cc3OC)N(C=O)[C@H]3[C@@](O)(C(=O)OC)[C@H](OC(C)=O)[C@]5(CC)C=CCN6CC[C@]43[C@@H]65)C2)C1 | 3.97% (inactive) | –
18 | COc1cccc2c1C(=O)c1c(O)c3c(c(O)c1C2=O)C[C@@](O)(C(=O)CO)C[C@@H]3O[C@H]1C[C@H](N)[C@H](OC2CCCCO2)[C@H](C)O1 (some centres not stated) | 4.58% (inactive) | –
19 | CO[C@@H]1[C@@H](O)[C@H](O)[C@@H](n2c3c(Cl)cccc3c3c4c(c5c6cccc(Cl)c6[nH]c5c32)C(=O)NC4=O)O[C@H]1CO | 6.14% (inactive) | –

Row | Structure (SMILES) | activity change, negative = inhibition | Potency
20 | CC(C)(C)CC(=O)OCC(=O)[C@@]1(O)CC[C@H]2[C@@H]3CCC4=CC(=O)C=C[C@]4(C)[C@H]3[C@@H](O)C[C@@]21C | -16.5% (inactive) | –
21 | CC[C@@]1(O)C(=O)OCc2c1cc1n(c2=O)Cc2cc3cc(O)ccc3nc2-1 | -2.03% (inactive) | –
22 | COc1ccc(F)c(F)c1C(=O)c1cnc(NC2CCN(S(C)(=O)=O)CC2)nc1N | 1.88% (inactive) | –
23 | Cc1c2oc3c(C)ccc(C(=O)N[C@@H]4C(=O)N[C@H](C(C)C)C(=O)N5CCC[C@H]5C(=O)N(C)CC(=O)N(C)[C@@H](C(C)C)C(=O)O[C@@H]4C)c3nc-2c(C(=O)N[C@@H]2C(=O)N[C@H](C(C)C)C(=O)N3CCC[C@H]3C(=O)N(C)CC(=O)N(C)[C@@H](C(C)C)C(=O)O[C@@H]2C)c(N)c1=O (I: T[dV]P[Sar][NMeV] / II: T[dV]P[Sar][NMeV]; ester I:1-I:C, II:1-II:C; linker I:N-II:N via Actinocin(9to1)) | -2.59% (inactive) | –
24 | COC1CC(C(=O)c2ccc3c(N)ncc(-c4ccc(-c5cnn(C)c5)cc4)c3n2)C1 (configuration not stated) | 0.546% (inactive) | –
25 | CC(=O)Oc1ccc(C2(c3ccc(OC(C)=O)cc3)C(=O)Nc3ccccc32)cc1 | 12.6% (inactive) | –
26 | CC(C)(C)c1cnc(CSc2cnc(NC(=O)C3CCNCC3)s2)o1 | 1.09% (inactive) | –
27 | COc1cccc2c1C(=O)c1c(O)c3c(c(O)c1C2=O)C[C@@](O)(C(=O)CO)C[C@@H]3O[C@H]1C[C@H](N)[C@@H](O)[C@H](C)O1 | 8.44% (inactive) | –
28 | O=C1Nc2ccccc2C1(c1ccc(O)cc1)c1ccc(O)cc1 | 6.86% (inactive) | –
29 | CO[C@H]1C(=O)[C@]2(C)[C@@H](OC)C[C@H]3OC[C@@]3(OC(C)=O)[C@H]2[C@H](OC(=O)c2ccccc2)[C@]2(O)C[C@H](OC(=O)[C@H](O)[C@@H](NC(=O)OC(C)(C)C)c3ccccc3)C(C)=C1C2(C)C | 0.182% (inactive) | –
30 | COc1ncc(Nc2ncc(C(C)N3CCN(S(C)(=O)=O)CC3)cc2-c2nc(C)nc(N)n2)cc1F (configuration not stated) | -1.44% (inactive) | –
31 | C#Cc1cccc(Nc2ncnc3cc(OC)c(OCCCCCCC(=O)NO)cc23)c1 | -3.83% (inactive) | –
32 | O=[N+]([O-])c1ccc2c(c1)S(=O)(=O)C=C2 | – | 5.14 µM (active)
33 | O=C1CN2Cc3c(ccc(Cl)c3Cl)N=C2N1 | 0% (inactive) | –
34 | C/C=C1\NC(=O)[C@H]2CSSCCC=C[C@H](CC(=O)N[C@H](C(C)C)C(=O)N2)OC(=O)[C@H](C(C)C)NC1=O | – | 8.14 µM (active)
35 | CCS(=O)(=O)Nc1ccc(Oc2ccc(F)cc2F)c(-c2cn(C)c(=O)c3[nH]ccc23)c1 | 8.42% (inactive) | –
36 | COC(=O)Nc1nc2ccc(C(=O)c3ccc(F)cc3)cc2[nH]1 | -16.8% (inactive) | –
37 | CC(C)c1cc(-c2n[nH]c(=O)n2-c2ccc3c(ccn3C)c2)c(O)cc1O | 3.75% (inactive) | –
